# Experimental data published in ChEMBL document CHEMBL4513216, “Probing the Open Global Health Chemical Diversity Library for Multistage-Active Starting Points for Next-Generation Antimalarials” (ACS Infect Dis, 2020).
# The campaign covered roughly 69,000 compounds. About 8,600 (12%) showed an effect of 50% or more. The sample as a whole holds a higher share of strong results than the screen did.
# Tested on: Plasmodium berghei
# Assay: Screen against P. berghei liver stage (PbLuc), transformed with Luciferase, at 10uM
# Assay type: functional, HepG2
# Conditions: tested at 10 uM
row,SMILES,INHIBITION
1,Cc1ccc(CN2CC[C@@H]3OCCN(S(C)(=O)=O)[C@H]3CC2)s1,34.5%
2,CNC(=O)C1=NOC2(CCN(Cc3nccs3)C2)C1 (stereo not given),54.4%
3,O=C(Nc1nccs1)c1csc(NC2CCCC2)n1,80.9%
4,CCN1CC2(CCN(C(=O)C(C)Oc3cccc(Cl)c3)CC2)OC1=O (stereo not given),14.9%
5,OC(CN1CCN(CC2CC2)CC1)c1ccc(Br)cc1 (stereo not given),-63.6%
6,CC(Nc1nc2c(cnn2C)c(=O)[nH]1)c1ccc2c(c1)CCCC2 (stereo not given),51%
7,CCOC[C@H]1CC[C@H]2[C@H](CCN2C(=O)c2ccncc2F)O1,41.4%
8,Cc1cc(C)nc(N2CCC(C(=O)Nc3ccc(C(C)C)cc3)CC2)n1,20.2%
9,CC(=O)N1CCC(NC(=O)Cc2nc3nc(C)cc(C)n3n2)CC1,4.25%
10,CS(=O)(=O)NCC1CCCN(C(=O)CCCc2ccccc2)C1 (stereo not given),-0.18%
11,Cc1nc(N)c2ccc(C3CCCN3)nc2n1 (stereo not given),26.55%
12,Cc1cccc(-c2nc(CNC3CCc4nc(C)nn4C3)no2)c1 (stereo not given),19.6%
13,CCc1cnc(N)nc1N1CCCC2(CCOCC2)C1,-3.77%
14,CC(C)n1nc2c(cc1=O)CN(c1ncnc3ccsc13)CC2,86.8%
15,O=C(CCC1CCCC1)NCCn1nc(C2CCNC2)c2nccnc21 (stereo not given),67.1%
16,CCOC(=O)CNC(=O)N1CCN(c2ncccn2)CC1,63.5%
17,Cc1cc(C(=O)NCC2OCCc3cn(CC4CC4)nc32)c(C)[nH]1 (stereo not given),26.5%
18,Cc1cc(C)nc(Nc2cncc(C3CCCN(S(C)(=O)=O)C3)n2)n1 (stereo not given),29.2%
19,Cn1cncc1-c1nnc([C@H]2CCN(Cc3cccnc3)C2)o1,39.8%
20,CCc1nnc2n1CCN(C(=O)CN(C)Cc1ccccc1)C2,20.1%
21,Cc1cc(N(Cc2cccs2)C2CC2)n2nc(C(F)(F)F)nc2n1,26.6%
22,COC(=O)CC1CCN(C(=O)Nc2ccc(-c3ccn[nH]3)cc2)C1 (stereo not given),37.7%
23,CCC1=N[C@@]2(CC[C@@H]3CN(Cc4cccc(Cl)c4)C[C@@H]32)C(=O)N1C,30.3%

row,SMILES,INHIBITION
1,CCC1(CO)CCCN(C(=O)c2ccc(N3CCN(C)CC3)cc2)C1 (stereo not given),53.5%
2,COCCc1ncc(CNC2(c3ccc(Cl)cc3Cl)CC2)cn1,34%
3,CCn1ccnc1CN1CCCC(CO)(Cc2cccc(Cl)c2)C1 (stereo not given),79.3%
4,O=C(O)[C@@H]1CCN(C(=O)c2cscn2)[C@@H]1c1ccc(F)cc1,-35.5%
5,CN(C)c1cc2c(nn1)CCN(C(=O)C1COc3ccccc3C1)C2 (stereo not given),20.2%
6,CN1CCN(C2CCOCC2)CC12CCC(=O)N(CC1CC1)CC2 (stereo not given),5.46%
7,O=C(c1ccnnc1)N1C[C@H](Oc2ccccn2)[C@H]2OCCC[C@H]21,-15.9%
8,Cc1ccc(-c2ncc(C(=O)NCCS(N)(=O)=O)s2)c(C)c1,-37.3%
9,Cc1oncc1C(=O)N1CC[C@H]2[C@H]1CCN2S(C)(=O)=O,62.9%
10,CS(=O)(=O)CCn1ccc(NC(=O)Cc2ccccc2F)n1,21.2%
11,O=C(c1ccc(-c2cnco2)cc1)N1CCC(Nc2cccnn2)CC1,-46.2%
12,CC(=O)N(Cc1ncc(C)o1)C1CCN(Cc2ccon2)C1 (stereo not given),3.73%
13,COCCN(C)C[C@@H]1CN(C(=O)c2c(F)ccc(OC)c2F)C[C@@H]1CO,84.4%
14,COc1ccc(CC(=O)NC2CCc3nc(C)cn3C2)cc1 (stereo not given),46.6%
15,Cc1noc(C)c1CN(C)CC(c1cccs1)N1CCOCC1 (stereo not given),-54.6%
16,c1ccc(-n2cc(CNC3CCc4ncnn4C3)nn2)cc1 (stereo not given),41.45%
17,COCC(=O)N1CCC(c2nccnc2Oc2cccnc2C)CC1,50.4%
18,O=C(CN1C(=O)CCC1=O)N1CCOC2(CCOCC2)C1,32.4%
19,CC(C)(CO)CCCNC(=O)NC1(C)Cc2ccccc2C1,47.2%
20,CCNC(=O)[C@@H]1C[C@@H](NC(=O)c2ccsc2)CN1CCCSC,-16.9%
21,Cc1ccc2oc(C(=O)N3CCCC(n4cccn4)C3)cc2n1 (stereo not given),-32.55%
22,Cc1ccc(C(CNCc2nccn2C)N2CCOCC2)s1 (stereo not given),47.4%
23,Cc1ncc(-c2ccnc(NCCO)n2)c(C2CCCCC2)n1,79.7%

row,SMILES,INHIBITION
1,Cc1cccc(OC2CCN(c3nccnc3C#N)CC2)n1,11.4%
2,COCCN(Cc1nccs1)c1nc2c(s1)c(C)nn2C,22%
3,Cc1nccn1C1CCCN(C(=O)c2cccc(OCC(N)=O)c2)C1 (stereo not given),-0.219%
4,c1ccc(-n2nc(CNC3CCc4ncnn4C3)c3c2CCC3)cc1 (stereo not given),33.25%
5,COCCC1COC2(CCN(C(=O)c3cccn3C)CC2)C1 (stereo not given),20.6%
6,Clc1ccc(OCCN2CCN(CCn3cncn3)CC2)cc1,47.4%
7,CC(C)(C)c1nnc(CN2CCN(C(=O)N3CCCCC3)CC2)o1,29.5%
8,COCCNC(=O)C1CCCN(c2ccc3nncn3n2)C1 (stereo not given),-21.9%
9,COCCN1CCOCC12CCN(C(=O)c1ccoc1)CC2,21.8%
10,CSc1ncc(CNCC2(N3CCCCC3)Cc3ccccc3C2)cn1,72.4%
11,COc1cc(S(=O)(=O)N2CCc3ccccc32)cc(C(=O)O)c1OC,48.2%
12,Cc1cnn(CC2CCCN2C(=O)c2csc(C3CC3)n2)c1 (stereo not given),-23.9%
13,O=C(c1cccc(F)c1)N(CCCO)S(=O)(=O)c1cccs1,-38.8%
14,CCn1cc(N)c(-c2nnc3n2CCC3)n1,24.8%
15,C[C@@H]1CN(Cc2cccnc2)C[C@]12CCN(CCN1CCCC1)C2=O,37.1%
16,COc1cncc(-n2ccnc2-c2ccc(C(=O)O)s2)c1,14.6%
17,CCN(CC)S(=O)(=O)c1cc(NC(=O)CCc2cscn2)ccc1C,28.9%
18,COc1cccnc1-c1ccc(F)c2c1OC(CN)C2 (stereo not given),-66.7%
19,Cn1cc(NC(=O)NCc2ccoc2)ccc1=O,47.4%
20,CCN(c1ccc(C(=O)N2CCCC(C)C2)cc1)S(=O)(=O)CC (stereo not given),10.1%
21,O=S1(=O)C[C@@H]2[C@H](C1)N(Cc1cc(F)cc(Cl)c1)CCN2CCO,58.5%
22,Cn1c2ccccc2c2ncn(CCN3CCOCC3)c(=O)c21,63.6%
23,COc1cc(CN(CCCN(C)C)Cc2ccccn2)cc2c1OCO2,18.9%

row,SMILES,INHIBITION
1,O=C(c1cnccn1)N1CCC2(CC1)C(=O)NCC2c1ccccc1 (stereo not given),49.7%
2,CC1CCN(C(=O)c2cnn3c(-c4ccco4)ccnc23)CC1,-82.6%
3,COc1cc(CNCCc2nc(C)cs2)cc2c1OCCO2,31%
4,CN1CCCC(c2cccc(-c3cccc(F)c3)n2)C1 (stereo not given),36%
5,Cc1nonc1CC(=O)N1CCC2(CCCN(C3CCOCC3)C2=O)C1 (stereo not given),-41.8%
6,CC(C)NC(=O)N1CCN(C(=O)C2CCOCC2)CC2(CNC(=O)C2)C1 (stereo not given),1.9%
7,Cn1cnc2cc(NC(=O)c3n[nH]c4c3CCC4)ccc21,-136%
8,COCCN1CC(=O)N(C(C)C)C(C)(C)C1,-1.3%
9,CCCOCCn1ncc(N2CCCC2)cc1=O,-49.2%
10,Cc1n[nH]c(C)c1NC(=O)NCc1cc[nH]n1,36%
11,CS(=O)(=O)NCCC(=O)NCc1cccnc1-n1cnc2ccccc21,41.2%
12,Cc1nn(C)cc1-c1cc(-c2cn(C)nc2C)n(CC(=O)NC2CC2)n1,15.2%
13,O=C(CCN1CCCCC1c1cc2ccccc2[nH]1)N1CCOCC1 (stereo not given),55.8%
14,COCCCNC(=O)c1c(C)noc1C(C)C,-33.7%
15,COc1cccc(-c2ncc(CN3CC[C@@H]4CC[C@H](C3)N4)s2)c1,46.1%
16,CCS(=O)(=O)c1ccc(N2CCC(NC(=O)CC3CCCC3)CC2)cc1,60.1%
17,Cc1nccn1-c1cncc(C2CCCN2Cc2cccnc2)n1 (stereo not given),-22.6%
18,O=S(=O)(N1CCOCC1)N1CCc2sccc2C1,76.8%
19,CCN(Cc1ccncc1)C(=O)c1cc(C)c(C)c(S(N)(=O)=O)c1,52.8%
20,Cc1ccsc1C(=O)N1CCc2ncc(CN(C)C)n2CC1,62.9%
21,CS(=O)(=O)Cc1nc(CN2CCCc3sccc3C2)cs1,36.2%
22,Cc1ccc(Oc2cc(CN)ccn2)cc1C,45.7%
23,COCC1CC2(CCN(Cc3cnn(C)c3)CC2)CN1C(C)C (stereo not given),37.5%

row,SMILES,INHIBITION
1,Cc1cccc2c1ccn2CCC(=O)O,17.6%
2,O=C(Nc1ccccc1)c1cc2n(n1)CCCN(C(=O)c1ccc[nH]1)C2,28.5%
3,Cc1nc(CN2CCCC(N(C)CCc3cccs3)C2)no1 (stereo not given),3.47%
4,O=C(N1CCOCC1)[C@@]12CCO[C@@H]1CCN(CCN1CCCCC1)C2,-22.9%
5,O=S(=O)(c1ccccc1)N1CCN(CCn2ccnc2)CC1,-26.6%
6,CNc1cccc(CC2COCCN(C(=O)c3cncs3)C2)n1 (stereo not given),16.35%
7,CC(C)CNC(=O)CNC(=O)c1nc(Cc2c(Cl)cccc2Cl)no1,41%
8,O=C(c1cnccn1)N1CCN(Cc2cscn2)CC1,25.85%
9,CCN1CCC2(CCC1=O)CN(c1ccnc(SC)n1)CCN2C (stereo not given),8.57%
10,Cc1cc(C)c2nc(CNCCNS(C)(=O)=O)cc(O)c2c1,43.9%
11,c1cnc(N2CCC3(COCc4cnc(N5CCOCC5)nc43)C2)nc1 (stereo not given),68.3%
12,CCOCC1CN(Cc2ccoc2)Cc2nn(CC3CC3)cc21 (stereo not given),-19.4%
13,COc1ccccc1CC(=O)N1CCC(NCc2ccc(C)o2)CC1,29.375%
14,N#Cc1ccc(CNCC2(c3ccccc3)CCOCC2)cc1,-32.8%
15,Cn1nc(CO)c2c1CCN(c1ncnc3c1CCNCC3)C2,26.8%
16,CC(C)(C)c1nc(CN2CCCC2Cn2cncn2)no1 (stereo not given),-38%
17,Cc1noc(-c2cccnc2N(C)Cc2ccc([S+](C)[O-])cc2)n1 (stereo not given),79.9%
18,COCCC(=O)N1CC2(CCN(Cc3ccoc3)C2)C1,54.6%
19,Cc1sc2ncnc(N3CCC(N(C)Cc4cnn(C)c4)CC3)c2c1C,61.2%
20,Cc1nnc(C2Cc3ccccc3CN2Cc2nc(C3CC3)no2)o1 (stereo not given),23.7%
21,Cc1ccc(C(=O)N2CCC3(CC2)CC(c2ccccc2)C(=O)N3)cn1 (stereo not given),30.5%
22,CN(C(=O)c1ccc2c(c1)nc(N1CC[C@H](O)C1)n2C)C1CCSCC1,-1.04%
23,CNc1nc(C)c(C(=O)N2C[C@@H](C(=O)O)[C@H](C3CC3)C2)s1,83.8%
